Measured values as given in ChEMBL document CHEMBL3988442, “University of Dundee, Small-Polar-MMV Screening Library” (2021).

How the values were obtained:
[1] = target: T1, Aspartate--tRNA(Asp/Asn) ligase (Mycobacterium tuberculosis (strain ATCC 25618 / H37Rv)) (UniProt P9WFW3); assay: Assay for Asp RNA synthetase-1 from Mycobacterium tuberculosis; type: functional; design: scale not given: direction of the effect not stated beside the values; settings: 30 µM; further: in the data most compounds retested in dose-response had high values
T1 sequence (whole entry): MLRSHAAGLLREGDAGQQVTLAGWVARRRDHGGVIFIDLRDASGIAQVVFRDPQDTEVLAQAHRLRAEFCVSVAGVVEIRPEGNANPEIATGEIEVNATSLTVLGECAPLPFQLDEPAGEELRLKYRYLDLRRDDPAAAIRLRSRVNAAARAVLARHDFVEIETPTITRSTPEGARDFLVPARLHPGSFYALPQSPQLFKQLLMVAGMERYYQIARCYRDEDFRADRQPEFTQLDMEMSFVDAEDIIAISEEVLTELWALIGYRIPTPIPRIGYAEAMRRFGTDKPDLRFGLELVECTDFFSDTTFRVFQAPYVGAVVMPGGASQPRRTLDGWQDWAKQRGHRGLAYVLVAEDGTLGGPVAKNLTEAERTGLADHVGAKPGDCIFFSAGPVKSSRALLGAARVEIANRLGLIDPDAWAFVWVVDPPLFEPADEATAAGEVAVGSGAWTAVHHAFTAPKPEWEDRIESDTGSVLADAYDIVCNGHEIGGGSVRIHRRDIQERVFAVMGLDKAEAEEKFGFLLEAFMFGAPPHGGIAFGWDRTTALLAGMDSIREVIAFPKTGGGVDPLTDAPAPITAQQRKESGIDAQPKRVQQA

[2] = target: Shiga toxin 2 (Escherichia coli O157:H7) (UniProt P09385+P09386); assay: E. coli 0.157:H7 Shiga Toxin SOP - stx2 screening assay; type: functional; design: scale not given: direction of the effect not stated beside the values; settings: 30 µM

Structure (SMILES) | Percent Effect [1] [%] | Percent Effect [2] [%]
CC(O)CN1CCN(C(=O)c2ccc(Br)o2)CC1 (stereo not given) | -2.21 | 22.8
COc1ccc(C)cc1CN1CCCC1c1noc(C2CC2)n1 (stereo not given) | -4.34 | -3.88
Cn1cc(C(=O)NC[C@@H]2OC[C@H]3CN(Cc4ccco4)CC[C@H]32)cn1 | -0.729 | -33.5
Cn1cc(CCC(=O)N2C[C@H]3CC[C@@H]2CN(Cc2ccccc2)C3)cn1 | 2.92 | -3.02
COC(=O)Cn1cccc(S(=O)(=O)N2CCC(C)CC2)c1=O | -4.76 | -36.3
COc1cc(N2CCCC(c3nccn3Cc3cscn3)C2)nc(N)n1 (stereo not given) | -2.33 | 14.5
Cc1cc2cc(C(=O)N3CC[C@H](O)[C@]4(CCCO4)C3)ccc2o1 | 1.13 | -10.1
CC(C)Oc1cccc(CNC(=O)NC(C)(C(=O)O)c2ccco2)c1 (stereo not given) | 1.32 | 25.1
COc1ncc(C2(O)CCN(Cc3c(F)cccc3F)CC2)c(OC)n1 | 2.49 | 71.8
Cc1cc(C(=O)NCC2COCc3c(C)nnn3C2)no1 (stereo not given) | 2.38 | -17.1
CNS(=O)(=O)c1ccc(CNC(=O)NCC2CCCO2)cc1 (stereo not given) | 0.75 | 25.4
CC(C)CCOCCNC(=O)Nc1cc(C(F)(F)F)c[nH]c1=O | 1.4 | 5.72
O=C(Cc1c[nH]c2ccccc12)N1CCC(Nc2cccnn2)CC1 | 1.83 | -4.79
Cc1nc(CN(Cc2ccccc2)C2CCS(=O)(=O)C2)oc1C (stereo not given) | -0.478 | 24.1
CC(C)CN(Cc1nc2c(cnn2C)c(=O)[nH]1)C(C)C | -2.77 | 0.929
NC(=O)C1CCN(C(=O)c2cccc(CN3CCOCC3)c2)CC1 | -1.59 | 3.51
Cn1c(C2CC2)nc2c1CCN(CCS(=O)(=O)c1ccccc1)C2 | -5.83 | 6.27
O=C(O)c1coc(COc2cccc(F)c2)n1 | -2.21 | -2.73
O=C(c1cnccn1)N1CCN2C[C@H](OCc3ccccn3)C[C@H]2C1 | 4.4 | -7.9
O=C1COc2cc(C(=O)NS(=O)(=O)c3ccccc3F)ccc2N1 | -0.702 | 0.482
Cc1nc(CN2CCCC(NCCc3ccccc3Cl)C2)no1 (stereo not given) | -1.91 | 10.1
Cc1cnc(CN2CCC(N(C)Cc3nnc(C4CC4)n3C)C2)cn1 (stereo not given) | 5.06 | 5.3
O=C1NC(c2ccccc2)=N[C@@]12CC[C@@H]1CN(Cc3ccco3)C[C@@H]12 | 3.61 | -16.5
O=C(CC1CC1)N1CCn2cc(Cn3cncn3)nc2C1 | 3.1 | -11.8
CC(=O)Nc1nc(CN2CCCC2Cn2cncn2)cs1 (stereo not given) | -6.16 | -44

Structure (SMILES) | Percent Effect [1] [%] | Percent Effect [2] [%]
Cn1cc(NS(=O)(=O)c2ccc(OC(F)(F)F)cc2)ccc1=O | 51.5 | -3.73
COc1cccc2c1OCC(C(=O)NC1CCN(S(C)(=O)=O)CC1)C2 (stereo not given) | -3.65 | 11.1
COc1ccc2c(ccn2CCC(=O)O)c1 | -2.82 | -49
COc1ccccc1OCc1cc(C(=O)N2C[C@H](O)[C@@H](N(C)C)C2)n[nH]1 | 0.529 | -9.19
Cc1ccccc1N1CCN(C(=O)c2ccc[nH]2)C(C)C1 (stereo not given) | -2.33 | 24.5
CC(C)Nc1nc(N2CCOCC2)nc2c1CN(Cc1ccoc1)CC2 | -5.4 | 4.99
CCOCc1cccc(S(=O)(=O)N2CCSCC2)c1 | -3.43 | -4.15
O=C1COC2(CCN(Cc3ccoc3)CC2)CN1c1ccsc1 | 4.25 | -18.4
CC(NC1(CNC(=O)C(C)(C)C#N)CCOCC1)c1ccccc1 (stereo not given) | -6.25 | -10.5
CC(C)NC(=O)N1CCN(S(=O)(=O)C2CC2)CC2(CNC(=O)C2)C1 (stereo not given) | -2.4 | -12.6
O=C(c1cccc(S(=O)(=O)NCCCc2ncc[nH]2)c1)N1CCOCC1 | 8.25 | -13.2
Cc1cccc(-c2ccc3nc(C4CCN(CC5CC5)CC4)nn3c2)c1 | -1.89 | -31.4
COc1ccc(-c2cc(C3CCCCCN3S(=O)(=O)N(C)C)on2)cc1 (stereo not given) | -5.4 | -17.1
O=C1CC(c2ccsc2)c2c(n(C3CCOCC3)[nH]c2=O)N1 (stereo not given) | -2.53 | -30.3
CN(Cc1ccc(F)cc1)CC1(O)CCN(C(=O)c2ccccc2)C1 (stereo not given) | 3.23 | -6.1
O=C(Nc1ccccc1)N1CCn2nnc(COc3cccnc3)c2C1 | 9.35 | -2.97
CC(=O)NCC(=O)N1Cc2nccn2CC(Cn2cccn2)C1 (stereo not given) | -1.48 | 0.581
COc1ccc(OCc2nc(C(=O)N3CC[C@H](O)[C@@H](O)C3)co2)cc1 | -0.903 | 8.98
CC(C)C(Sc1nnc(C2CC2)n1C1CC1)C(=O)NCc1cccnc1 (stereo not given) | -2.03 | -18.2
Cc1cc(CN2Cc3ccccc3CC2c2nnc(C)o2)on1 (stereo not given) | -0.894 | 8.24
CN(CC(=O)N1CCC(C(O)c2ccccc2)CC1)c1cnccn1 (stereo not given) | -0.321 | -9.59
O=C1CC(c2cccnc2)c2c(c(C(=O)O)cn2-c2ccccc2)N1 (stereo not given) | 4.82 | -6.55
CN(C)c1cc(CNC(=O)Nc2ccc(S(C)(=O)=O)nc2)ccn1 | -1.23 | -117
Clc1ccc(OCCN2CCN(CCn3cncn3)CC2)cc1 | -1.39 | -23.5
Oc1ccc(N2CCN(Cc3cc4c(cc3Br)OCCO4)CC2)cc1 | 4.07 | 6.03
